# Results as given in PubChem BioAssay (NCI).
# About 83,000 compounds went through this panel and 20% of them were active in at least one assay; those are over-represented in the sample as a whole.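 Negative percent growth values reflect cell death: -40 means 40% of the cells present at the start died, and -100 means all died.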 Activity calls are given as the source filed them.
# System: KM12 colon
# Assay: NCI-60 one-dose screen, 48 h (100 = growth as untreated, 0 = no growth, -100 = all killed)
# Details: 10 µM unless noted
# Protocol: Growth inhibition of the KM12 human tumor cell line is measured as a screen for anti-cancer activity. Cells are grown in 96 well plates and exposed to the test compound for 48 hours. Compounds are tested at a single concentration, which is 10^-5 M for most compounds. The reported endpoint is percent growth (GI% or GIPRCNT), where numbers from 0 - 100% represent growth inhibition, and numbers from -100% - 0 represent cell death. For example, a value of 40 represents 60% growth inhibition. A value of 0 means no net growth occurred over the course of the experiment. A value of -40 indicates 40% of cells at the beginning of the experiment died by the end of the experiment. A value of -100 means all cells are dead at the end of the experiment.
# NCI-60 Human Tumor Cell Lines Screen was performed using the standard one-dose NCI protocol, which is described in more detail at https://dtp.cancer.gov/discovery_development/nci-60/default.htm.
# Compounds with GIPRCNT values below 10 were considered active. Activity score was based on GIPRCNT using the following formula: […]
# Score is 0 for GIPRCNT values of 100 or above, 50 for GIPRCNT values of 0, and 100 for GIPRCNT values of -100.
row,Structure (SMILES),growth
1,O=C(COc1cc(O)c2c(=O)cc(-c3ccccc3)oc2c1)Nc1ccccc1,86.5% (inactive)
2,Brc1ccc(Oc2ccc(Nc3ncnc4onc(-c5ccccc5)c34)cc2)cc1,99.6% (inactive)
3,NS(=O)(=O)c1ccc(CCN=C=S)cc1,8.37% (active)
4,O=C(Nc1ccc(F)c(Cl)c1)Nc1ccc(Cl)c(Cl)c1,51.6% (inactive)
5,Clc1ncccc1Nc1ccc2nnc(-c3ccncc3)n2n1,101% (inactive)
6,CCOC(=O)c1cc2c(n1Cc1cccc(OC)c1)-c1oncc1CCC2,27.1% (inactive)
7,CN1C(=O)N(C)C2C1NN=c1s/c(=C\c3c[nH]c4ccccc34)c(=O)n12 (stereo not given),4.61% (active)
8,CCn1c(Cc2ccccc2Nc2c(Cl)cccc2Cl)nnc1SCC(=O)NN1C(=O)/C(=C/c2cccc(OC)c2OC)SC1=S,102% (inactive)
9,O=c1c(-c2nc3ccccc3[nH]2)cc2ccccc2n1Cc1cn(Cc2ccc(N3CCOCC3)cc2)nn1,87.3% (inactive)
10,CC(=O)n1cc(-c2c[nH]c3ccccc23)c(-c2ccc(Cl)cc2)n1,84.8% (inactive)
11,CN(C)c1ccc(N=Cc2ccc(N3CCOCC3)cc2)cc1,59.5% (inactive)
12,O=c1c2cccc(F)c2sc2c(N3CCNCC3)nc3ccccc3c12,10.4% (inactive)
13,CCn1c(-c2nonc2Nc2ccc(OC)cc2)nc2ccccc21,106% (inactive)
14,CCN(CCO)CCNc1ccc(C)c2sc3cc(Cl)ccc3c(=O)c12,7.87% (active)
15,O=c1oc2ccc(Br)cc2c(=O)n1-c1ccc(Cl)cc1F,-14.7% (active)
16,Cc1ccc(C(=O)c2oc3ccc4c(C)cc(=O)oc4c3c2C)cc1,17.8% (inactive)
17,O=C(c1nc2ccccc2[nH]1)C1C(c2ccc(F)cc2)C2CC3CCCCC3N2[C@@]12C(=O)Nc1ccc(Cl)cc12 (stereo not given in full),43.9% (inactive)
18,O=C(/C=C/c1ccc(Cl)cc1)c1ccc(Nc2nc(NCCO)nc(N3CCOCC3)n2)cc1,28.5% (inactive)
19,C[n+]1c2ccccc2nc2ccc(NCCO)cc21,92% (inactive)
20,Nc1nc(Nc2cccc(F)c2)nc2ccccc12,59.2% (inactive)

row,Structure (SMILES),growth
1,COc1ccc(-c2cn[nH]c2-c2ccc(OC)c(O)c2)cc1,44.8% (inactive)
2,COc1ccccc1C1=C(Br)C(=O)c2nc(C)ccc2C1=O,103% (inactive)
3,O=C(Nc1nc2c(s1)CCc1c-2c(Br)n(Cc2ccccc2)c1Br)c1ccccc1,65.5% (inactive)
4,CCN1C(=O)N(CC)C2C1NN=c1s/c(=C3\C(=O)N(C(C)C)c4ccccc43)c(=O)n12 (stereo not given),15.3% (inactive)
5,CCCN1C(=O)N(CCC)C2C1NN=c1s/c(=C3\C(=O)N(C(C)C)c4ccccc43)c(=O)n12 (stereo not given),26.9% (inactive)
6,Cc1cccc(NC(=O)c2sc3nc4c(cc3c2N)CCCC4)c1C,8.85% (active)
7,COC(=O)/C(=C\c1c(C)[nH]c2ccccc12)S(=O)(=O)c1ccccc1,-13.2% (active)
8,CCCCC1COc2cccc3c2N1C=C/C3=C\C(=O)N(C)c1ccccc1 (stereo not given),65.2% (inactive)
9,COc1ccc(CN2CCCC(C(=O)c3ccc(C(F)(F)F)cc3)C2)c(O)c1 (stereo not given),18.5% (inactive)
10,O=C1OC(c2ccccc2)(c2ccccc2)c2ccsc21,99.1% (inactive)
11,O=C(O)CCCN1C(=O)C2C3CCC(C3)C2C1=O (stereo not given),103% (inactive)
12,COc1ccc(/C=C/C(=O)c2ccc(Nc3nc(NCCO)nc(Nc4ccc(Cl)cc4)n3)cc2)cc1,41% (inactive)
13,Cc1sc2ncnc(Sc3nc4ccccc4[nH]3)c2c1C,-90.1% (active)
14,Cc1ccc2[nH]c(=O)cc(-n3nncc3Cn3c4ccccc4c4ccccc43)c2c1,103% (inactive)
15,CCOc1cccc(/C=N\Nc2nc(=O)cc(C(=O)OC)s2)c1O,75.3% (inactive)
16,O=C1/C(=C/c2ccc(O)cc2)COc2ccc(O)cc21,64.7% (inactive)
17,Cc1ccc(Cc2cnc(NC(=O)CN3C(=O)/C(=C\c4ccccc4)SC3=S)s2)cc1,103% (inactive)
18,COc1cc(/C=C/C(=O)N2c3ccccc3CC2C)c(OC)c2c1OCO2 (stereo not given),93.8% (inactive)
19,O=C(Nc1ccc(C23CC4CC(CC(c5ccccc5)(C4)C2)C3)cc1)c1cccs1,64.8% (inactive)
20,Cc1[nH]c2ccccc2c(=O)c1CC=C(Cl)Cl,18.2% (inactive)
